Screens: PubChem, several laboratories
SUMO Mot1 rescue: blocks SUMOylation pathway, rescuing yeast Mot1-301 growth; S. cerevisiae Mot1-301 growth rescue, ATP luminescence, 38.5C; percent above DMSO median, 100 means doubled; growth rescue, % at 18.8 µM; hit rate 1% among 320,000;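 active = every valid replicate shows activation above 250% relative to neutral control wells; inactive = the rest, any valid replicate at or below 250%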;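 note: OY570 slx delta 5 strain wells were the positive control but not used for scaling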
MPTP inh: inhibitors of mitochondrial permeability transition pore | isolated mouse mitochondria, Ca2+ swelling absorbance, 30 min | inhibition, % at 10 µM | hit rate 1.4% among 360,000 | AID 602449;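 active = inhibition of 50% or more, scaled per plate between neutral and stimulator controls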;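 note: 0% = DMSO wells given calcium and 100% = 1 mM EGTA wells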
H9c2 protect: protects H9c2 cardiomyocytes from peroxide injury | H2O2 injury protection, ATPLite, 2 h | protection from H2O2 cell death, % at 20 µM | hit rate 0.63% among 360,000;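 active = compounds giving at least 50% protection of heart cells from peroxide-induced death in the single-dose screen, raw or plate-pattern-corrected value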;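 note: 0% = DMSO wells with peroxide and 100% = DMSO wells without peroxide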
aDG glyco act: increases alpha dystroglycan glycosylation; Pro5-aDG cells, alpha-DG glycosylation AlphaScreen (IIH6); 0% Pro5, 100% B10-LARGE cell signal; activation, % at 10 µM; hit rate 0.22% among 360,000; AID 624168;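 active = activation of at least 8% versus controls, or a plate z-score of at least 8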;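 note: Pro5 are CHO cells carrying HIG-tagged alpha-DG that lacks glycosylation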
CR mimetic SO: yeast age-related superoxide inhibition as caloric restriction mimetic; superoxide response (% of plate mean), % at 10 µM; hit rate 0.18% among 330,000; S. cerevisiae aged cells, superoxide DHE fluorescence; active compounds read low;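 active = superoxide response under a set limit, about three screen SD below normal, cut at about 65% in these data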;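 note: yeast aged for seven days with compound at 30 °C before DHE staining; 100% = average MFI of all compound-treated wells on the plate with controls excluded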
FAS TE block: inhibitors of human fatty acid synthase thioesterase domain. recombinant FAS-TE, OMFH fluorogenic substrate, fluorescence endpoint. inhibition, % at 15 µM. hit rate 0.67% among 360,000. AID 602261;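 active = compounds whose normalised, plate-corrected inhibition of enzyme fluorescence in the single-dose primary screen is 50% or more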;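 note: 0% = DMSO with enzyme and 100% = substrate without enzyme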
Mot1 SUMO dose: SUMO pathway inhibitors in yeast Mot1-301 growth. shares compounds with SUMO Mot1 rescue. S. cerevisiae Mot1-301 galactose growth, ATP luminescence, 24 h; -100 = growth of slx-deleted rescue strain. growth activity, percent, % at 42 µM. 2,300 tested, under 10 active;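 active = Signal drops as the depositor expects, and the fitted half-maximal dose is no more than ten times the top valid tested dose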;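 note: more negative values mean stronger growth rescue toward the control strain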
* marks the source's active call; other numbers are inactive results; [ ] = remark or other dose. Sampled rows, rich in hits. Any-hit rate of the full collection: about 3.8%.

How did O=C(O)C1C2CCC(O2)C1C(=O)NCCC1=CCCCC1 (configuration not stated) do in these assays?
SUMO Mot1 rescue: 364*; MPTP inh: -2; H9c2 protect: 10; aDG glyco act: 0; CR mimetic SO: 81; FAS TE block: -10; Mot1 SUMO dose: 0

Results for O=C(CC12CC3CC(CC(C3)C1)C2)NCc1ccc(F)cc1 ?
SUMO Mot1 rescue: -4; MPTP inh: 0; H9c2 protect: 1; aDG glyco act: 0; CR mimetic SO: 103; FAS TE block: 0

Results for O=C(O)CSC1CC(=O)N(c2ccc(Cl)cc2)C1=O (configuration not stated) ?
SUMO Mot1 rescue: -3; MPTP inh: -2; H9c2 protect: -2; aDG glyco act: 0; CR mimetic SO: 91; FAS TE block: -6

What do the screens show for `CC(NC(=O)CCc1nnc(-c2ccc(-c3ccccc3)cc2)o1)c1nc2ccccc2[nH]1` (configuration not stated)?
SUMO Mot1 rescue: 452*; MPTP inh: 0; H9c2 protect: 4; aDG glyco act: 0; CR mimetic SO: 100; FAS TE block: 3; Mot1 SUMO dose: 0

How did CC(C)N=C(NS(=O)(=O)NC(=O)c1ccccc1)c1ccccc1 do in these assays?
SUMO Mot1 rescue: 456*; MPTP inh: 2; H9c2 protect: 6; aDG glyco act: 0; CR mimetic SO: 86; FAS TE block: -4; Mot1 SUMO dose: 0

How did CC(=O)Nc1cccc(NC(=O)c2cc([N+](=O)[O-])ccc2N2CCCCC2)c1 do in these assays?
MPTP inh: 0; H9c2 protect: -2; aDG glyco act: 0; CR mimetic SO: 107; FAS TE block: 32

How did O=c1[nH]c2c(c(=O)[nH]1)CCCCCC2 do in these assays?
MPTP inh: -1; H9c2 protect: -6; aDG glyco act: 0; FAS TE block: -3

How did Cc1ccc(-n2c(C)cc(/C=N/NC(=O)c3ccncc3)c2C)cc1C do in these assays?
SUMO Mot1 rescue: 753*; MPTP inh: 1; H9c2 protect: -4; aDG glyco act: 0; CR mimetic SO: 99; FAS TE block: -2; Mot1 SUMO dose: 0

What do the screens show for `Cc1noc(C)c1S(=O)(=O)N1CCCC(C(=O)NCC2CCCO2)C1` (configuration not stated)?
SUMO Mot1 rescue: active; MPTP inh: -1; H9c2 protect: 3; aDG glyco act: 0; CR mimetic SO: 110; FAS TE block: -4; Mot1 SUMO dose: 0

How did CCOc1cc(S(=O)(=O)NCc2ccc3c(c2)OCO3)c(C)cc1C do in these assays?
SUMO Mot1 rescue: 701*; MPTP inh: 2; H9c2 protect: -2; aDG glyco act: 1; CR mimetic SO: 100; FAS TE block: 15; Mot1 SUMO dose: 0

What do the screens show for `Cc1ccc(NC(=O)n2ccc(-c3ccc(-n4ccnc4)cc3)n2)cc1`?
MPTP inh: 0; H9c2 protect: -8; aDG glyco act: 0; FAS TE block: 2

How did Nc1nonc1-n1nnc(C(=O)N/N=C/c2ccccc2)c1CN1CCc2ccccc21 do in these assays?
SUMO Mot1 rescue: -8; MPTP inh: 0; H9c2 protect: 1; aDG glyco act: 0; CR mimetic SO: 96; FAS TE block: 9

How did Nc1cc(=O)[nH]c(=O)n1CCc1ccccc1 do in these assays?
SUMO Mot1 rescue: 542*; MPTP inh: -1; H9c2 protect: 2; aDG glyco act: 0; CR mimetic SO: 96; FAS TE block: -4; Mot1 SUMO dose: 0

How did CCC(=O)Nc1ccc(Br)c(Cl)c1 do in these assays?
SUMO Mot1 rescue: 703*; MPTP inh: 3; H9c2 protect: -7; aDG glyco act: 0; CR mimetic SO: 95; FAS TE block: 0; Mot1 SUMO dose: 1

What do the screens show for `C[C@H]1CN([C@@H](C)CO)S(=O)(=O)c2ccc(Br)cc2O[C@H]1CN(C)C(=O)Cc1ccccc1`?
MPTP inh: 1; H9c2 protect: 21; aDG glyco act: 0; FAS TE block: -1

What do the screens show for `Cc1ccc(-c2nc(-c3cccnc3)sc2CC(=O)O)cc1`?
SUMO Mot1 rescue: 885*; MPTP inh: 0; H9c2 protect: 0; aDG glyco act: 0; CR mimetic SO: 116; FAS TE block: -7; Mot1 SUMO dose: 0

Results for CN(CCOc1ccc(Cl)cc1)C(=O)c1cccc(S(=O)(=O)N2CCN(c3ccccc3)CC2)c1 ?
MPTP inh: 21; H9c2 protect: -29; aDG glyco act: 2; FAS TE block: 32

How did O=C(Nc1nc(-c2ccccn2)cs1)c1cc2ccccc2o1 do in these assays?
SUMO Mot1 rescue: 6; MPTP inh: -5; H9c2 protect: 11; aDG glyco act: 0; CR mimetic SO: 87; FAS TE block: 2

Results for COc1ccc(OC)c(NC(=O)CSc2ccc3nnc(-c4ccccn4)n3n2)c1 ?
SUMO Mot1 rescue: 4; MPTP inh: -1; H9c2 protect: 0; aDG glyco act: 0; CR mimetic SO: 101; FAS TE block: -2

What do the screens show for `CCOc1ccc(C(=O)c2cccs2)cc1`?
SUMO Mot1 rescue: 387*; MPTP inh: 0; H9c2 protect: -13; aDG glyco act: 0; CR mimetic SO: 108; FAS TE block: 1; Mot1 SUMO dose: 0

What do the screens show for `COc1ccc2cc(C(=O)Nc3ccc(Cl)cc3)sc(=O)c2c1OC`?
SUMO Mot1 rescue: 752*; MPTP inh: 20; H9c2 protect: 2; aDG glyco act: 0; CR mimetic SO: 106; FAS TE block: -2; Mot1 SUMO dose: 0

What do the screens show for `O=C(CCNC(=O)c1ccc(Br)cc1)NCc1ccccc1F`?
SUMO Mot1 rescue: 812*; MPTP inh: -1; H9c2 protect: -4; aDG glyco act: 0; CR mimetic SO: 120; FAS TE block: 4; Mot1 SUMO dose: -1

Results for Cc1cc([N+](=O)[O-])nn1CC(=O)NNC(=S)Nc1ccc([N+](=O)[O-])cc1 ?
SUMO Mot1 rescue: 672*; MPTP inh: 0; H9c2 protect: 4; aDG glyco act: 0; CR mimetic SO: 96; FAS TE block: -4; Mot1 SUMO dose: 0

What do the screens show for `COc1ccc(C(=O)NC(C(=O)OCC(=O)Nc2sccc2C(N)=O)C(C)C)cc1` (configuration not stated)?
SUMO Mot1 rescue: -22; MPTP inh: -1; H9c2 protect: -9; aDG glyco act: 0; CR mimetic SO: 103; FAS TE block: -4

What do the screens show for `Cn1c(=O)c2c(ncn2CC(=O)N2CCCCCC2)n(C)c1=O`?
SUMO Mot1 rescue: active; MPTP inh: 0; H9c2 protect: -20; aDG glyco act: 0; CR mimetic SO: 94; FAS TE block: -5; Mot1 SUMO dose: 0
